Measurements: PubChem BioAssay
Activity calls are given as the source filed them.

Experiments:
[1] = E. coli DRC41 culture turbidity changes, primary screen, E. coli filamentation inducer project, strain DRC41, OD650, 48 h (AID 1152);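 also: E. coli MC1000 strain DRC41 lacking acrAB efflux pump and sulA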; settings: E. coli DRC41 (acrAB sulA), higher = more signal, called active from +8 up or from −8 down
[2] = small-molecule binders of probe aLefty1, primary screen, biochemical, small-molecule microarray, 635/667 nm fluorescence (AID 1153); settings: higher = more signal;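 also: score merges spot fluorescence with signal-to-noise ratio from the scanned slide images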
[3] = PSAC antagonists in infected red cells, primary screen, cell-based, P. falciparum Indochina, OD700, 1 h (AID 1154); settings: P. falciparum Indochina infected RBC osmotic lysis, higher = more signal, called active from +8 up or from −8 down
[4] = PSAC antagonists in infected red cells, primary screen, cell-based, P. falciparum Indochina, OD700, 2 h (AID 1155);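 also: lysis reports solute entry through the parasite surface anion channel PSAC; channel blockers reduce lysis of infected cells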; settings: P. falciparum Indochina infected erythrocytes, osmotic lysis OD700; higher = more signal, called active from +8 up or from −8 down
[5] = osmotic lysis modulators in infected erythrocytes, primary screen, PSAC antagonist project, cell-based, P. falciparum Indochina, OD700, 3 h (AID 1156); settings: higher = more signal, called active from +8 up or from −8 down
[6] = PSAC antagonists in infected red cells, primary screen, cell-based, P. falciparum Indochina, OD700, 18 h (AID 1157); settings: P. falciparum Indochina infected erythrocytes, osmotic lysis OD700, 18 h; higher = more signal, called active from +8 up or from −8 down
[7] = modulators of S6 phosphorylation in cells, primary screen, cell-based, A549, cytoblot, luminescence, serum-stimulated (AID 1158); settings: A549 phospho-S6 cytoblot, 5 h, higher = more signal;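 also: serum-stimulated A549 lung adenocarcinoma cells; signal is phosphorylated S6 detected by cytoblot immunostaining with HRP secondary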
[8] = molecular target: NADPH oxidase 2 (Homo sapiens) (UniProt P04839); assay: NOX2-dependent H2O2 signal modulators, primary screen, NOX inhibitor project, cell-based, HEK293-NOX2, PMA-stimulated, Amplex Red fluorescence (AID 1159); settings: 45 min, higher = more signal, called active from +8 up or from −8 down; also: test concentration not given here
Chain of NADPH oxidase 2 (Homo sapiens) (P04839 whole entry, looked up): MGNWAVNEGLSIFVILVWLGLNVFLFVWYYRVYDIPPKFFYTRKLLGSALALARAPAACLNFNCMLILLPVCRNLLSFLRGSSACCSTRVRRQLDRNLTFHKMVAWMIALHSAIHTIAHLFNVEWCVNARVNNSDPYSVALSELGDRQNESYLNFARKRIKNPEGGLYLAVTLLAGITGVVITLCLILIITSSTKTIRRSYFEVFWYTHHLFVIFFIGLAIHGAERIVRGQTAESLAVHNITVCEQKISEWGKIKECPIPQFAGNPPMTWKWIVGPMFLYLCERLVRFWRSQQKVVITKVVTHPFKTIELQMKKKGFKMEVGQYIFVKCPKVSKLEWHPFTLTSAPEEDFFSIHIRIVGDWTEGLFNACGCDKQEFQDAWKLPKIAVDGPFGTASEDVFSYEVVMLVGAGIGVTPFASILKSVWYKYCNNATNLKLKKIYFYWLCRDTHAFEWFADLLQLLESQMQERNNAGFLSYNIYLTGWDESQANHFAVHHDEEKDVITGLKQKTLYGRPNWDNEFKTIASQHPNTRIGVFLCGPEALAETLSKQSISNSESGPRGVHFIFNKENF

[9] = molecular target: NADPH oxidase 4 (Homo sapiens) (UniProt Q9NPH5); assay: NOX4-dependent H2O2 signal modulators, primary screen, NOX inhibitor project, cell-based, HEK293-NOX4, tetracycline-induced, Amplex Red fluorescence (AID 1160); settings: 45 min, higher = more signal, called active from +8 up or from −8 down
Chain of NADPH oxidase 4 (Homo sapiens) (Q9NPH5 whole entry, looked up): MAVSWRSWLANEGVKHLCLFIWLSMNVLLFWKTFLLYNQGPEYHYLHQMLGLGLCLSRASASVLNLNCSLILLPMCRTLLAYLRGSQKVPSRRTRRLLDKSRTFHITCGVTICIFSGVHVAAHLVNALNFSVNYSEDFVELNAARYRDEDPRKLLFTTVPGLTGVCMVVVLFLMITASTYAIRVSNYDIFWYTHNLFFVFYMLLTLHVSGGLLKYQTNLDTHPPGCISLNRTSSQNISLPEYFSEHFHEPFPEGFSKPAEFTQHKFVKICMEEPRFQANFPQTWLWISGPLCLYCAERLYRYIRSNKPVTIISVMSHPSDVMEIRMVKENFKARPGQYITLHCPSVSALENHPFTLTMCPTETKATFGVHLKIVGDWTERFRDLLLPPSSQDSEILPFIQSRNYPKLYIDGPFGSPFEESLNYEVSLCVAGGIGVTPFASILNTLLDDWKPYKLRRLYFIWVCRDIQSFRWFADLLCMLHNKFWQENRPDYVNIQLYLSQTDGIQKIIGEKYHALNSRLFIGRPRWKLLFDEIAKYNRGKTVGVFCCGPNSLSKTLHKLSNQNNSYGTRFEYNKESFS

[10] = molecular target: NADPH oxidase 5 (Homo sapiens) (UniProt Q96PH1); assay: NOX5-dependent H2O2 signal modulators, primary screen, NOX inhibitor project, cell-based, HEK293-NOX5, Amplex Red fluorescence (AID 1161); settings: HEK293-NOX5, ionomycin, 45 min, higher = more signal
Chain of NADPH oxidase 5 (Homo sapiens) (Q96PH1 whole entry, looked up): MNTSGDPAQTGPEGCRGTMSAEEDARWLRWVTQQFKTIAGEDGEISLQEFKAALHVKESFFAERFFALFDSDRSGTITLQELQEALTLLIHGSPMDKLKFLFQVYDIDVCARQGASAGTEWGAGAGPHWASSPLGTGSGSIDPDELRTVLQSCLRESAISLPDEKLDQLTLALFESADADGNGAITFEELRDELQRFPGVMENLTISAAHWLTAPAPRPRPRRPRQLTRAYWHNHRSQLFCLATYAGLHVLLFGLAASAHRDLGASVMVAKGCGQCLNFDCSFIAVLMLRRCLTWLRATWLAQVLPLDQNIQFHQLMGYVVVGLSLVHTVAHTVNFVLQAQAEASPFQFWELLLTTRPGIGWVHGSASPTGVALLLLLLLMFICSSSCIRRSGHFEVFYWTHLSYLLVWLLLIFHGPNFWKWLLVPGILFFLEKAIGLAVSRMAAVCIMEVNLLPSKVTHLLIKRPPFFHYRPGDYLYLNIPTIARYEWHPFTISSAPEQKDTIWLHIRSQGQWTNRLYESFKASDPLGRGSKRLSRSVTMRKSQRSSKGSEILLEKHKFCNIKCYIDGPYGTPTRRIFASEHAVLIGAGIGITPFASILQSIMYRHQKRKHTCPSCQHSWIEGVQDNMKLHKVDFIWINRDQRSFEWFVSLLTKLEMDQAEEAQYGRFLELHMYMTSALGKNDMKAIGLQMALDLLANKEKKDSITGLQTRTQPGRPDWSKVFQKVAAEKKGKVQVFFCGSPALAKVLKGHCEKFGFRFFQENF

[11] = A549 cell viability effects, profiling panel, calcein-AM fluorescence, 48 h, basal (AID 1162); settings: higher = more signal; also: test concentration not given here
[12] = adipocyte viability effects, profiling panel, cell-based, 3T3-L1 adipocytes, calcein-AM fluorescence, 48 h, basal (AID 1163); settings: 3T3-L1 adipocytes viability, higher = more signal; also: test concentration not given here
[13] = HepG2 cell viability effects, profiling panel, calcein-AM fluorescence, 48 h, basal (AID 1164); settings: higher = more signal; also: test concentration not given here
[14] = MM1S cell viability effects, profiling panel, calcein-AM fluorescence, 48 h, basal (AID 1165); settings: higher = more signal;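 also: viability of MM1S multiple myeloma cells under basal unstimulated conditions; test concentration not given here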
[15] = basal RPMI8226 viability, no added stimulus, profiling panel, cell-based, calcein-AM fluorescence, 48 h, PK04 Diversity Set (AID 1166); settings: RPMI8226 myeloma viability, higher = more signal;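 also: cells grown under basal conditions without added stimulus; test concentration not given here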
[16] = basal HepG2 mitochondrial membrane potential changes, profiling panel, cell-based, JC-1 fluorescence, 24 h, 100 nL compound (AID 1167); settings: higher = more signal; also: test concentration not given here
[17] = basal 3T3-L1 adipocyte mitochondrial potential changes, profiling panel, cell-based, JC-1 fluorescence, 3T3-L1 adipocytes, 24 h, 100 nL compound (AID 1168); settings: JC-1 mitochondrial fluorescence, higher = more signal, called active from +8 up or from −8 down; also: test concentration not given here
[18] = basal RPMI8226 mitochondrial membrane potential changes, profiling panel, cell-based, JC-1 fluorescence, 24 h, 100 nL compound (AID 1169); settings: RPMI8226 myeloma, JC-1 mitochondrial potential fluorescence, higher = more signal; also: test concentration not given here
[19] = basal MM1S mitochondrial membrane potential changes, profiling panel, cell-based, JC-1 fluorescence, 24 h, 100 nL compound (AID 1170); settings: higher = more signal; also: test concentration not given here
[20] = A549 lung cancer cell viability effects, profiling panel, resazurin fluorescence, 24 h, PK04 Diversity Set (AID 1171); settings: higher = more signal, called active from +8 up or from −8 down; also: test concentration not given here

| SMILES | z-score [1] | composite z-score [2] | z-score [3] | z-score [4] | z-score [5] | z-score [6] | z-score [7] | z-score [8] | z-score [9] | z-score [10] | z-score [11] | z-score [12] | z-score [13] | z-score [14] | z-score [15] | z-score [16] | z-score [17] | z-score [18] | z-score [19] | z-score [20] |
| --- | --- | --- | --- | --- | --- | --- | --- | --- | --- | --- | --- | --- | --- | --- | --- | --- | --- | --- | --- | --- |
| CC[C@@H]1C=C(C(=O)O)[C@H](c2ccccc2)N1S(=O)(=O)c1ccc(C)cc1 | -1.24 (inactive) | -0.0984 | 1 (inactive) | 0.72 (inactive) | -0.393 (inactive) | 0.512 (inactive) | -0.265 | 0.848 (inactive) | -0.114 (inactive) | -0.978 | -0.71 | -1.48 | -1.22 | -0.0502 | -0.674 | -0.93 | -0.703 (inactive) | 0.77 | -0.76 | -0.687 (inactive) |
| CC(C)N1C(=O)c2ccccc2[C@@H](C(=O)NCCN2CCOCC2)[C@@H]1c1ccc(CO)cc1 | -0.675 (inactive) | -0.0908 | 2.01 (inactive) | -0.151 (inactive) | 1.24 (inactive) | 0.255 (inactive) | -0.468 | 1.59 (inactive) | 0.675 (inactive) | 0.474 | 0.281 | -0.973 | 0.135 | -0.551 | 0.165 | -0.247 | -1.26 (inactive) | 0.772 | 0.113 | 0.175 (inactive) |
| C=CCOC(=O)[C@@]1(Cc2ccccc2)C[C@H]2CO[C@H](c3ccc(OC)cc3)N2C1=O | -0.0282 (inactive) | -0.338 | 1.36 (inactive) | 0.522 (inactive) | -0.256 (inactive) | 0.0894 (inactive) | -0.673 | 0.826 (inactive) | -0.213 (inactive) | -1.93 | 0.158 | 0.223 | -0.311 | -0.657 | -1.5 | -0.574 | 0.437 (inactive) | -0.272 | -0.47 | 0.864 (inactive) |
| COCCOC(=O)N1C(=O)[C@@]2(c3cc(C#CC4(O)CCCCCC4)ccc31)[C@H](c1ccc(O)cc1)N1[C@H](c3ccccc3)[C@H](c3ccccc3)OC(=O)[C@H]1[C@@H]2C(=O)N1CCN(c2ncccn2)CC1 | -0.533 (inactive) | 0.477 | 0.138 (inactive) | 0.525 (inactive) | -0.166 (inactive) | -0.0236 (inactive) | 0.159 | 1.54 (inactive) | 0.996 (inactive) | 1.11 | -0.98 | 0.284 | 0.278 | -1.61 | -1.16 | -0.81 | -0.912 (inactive) | -0.406 | -0.091 | 0.435 (inactive) |
| CC1CC/C=C\[C@H]2OC34C=CCN(c5ccc6ccccc6c5)C(=O)[C@H]3N(CCCO)C(=O)[C@@H]4C2C(=O)O1 (stereo not given in full) | -0.866 (inactive) | -0.138 | 1.33 (inactive) | 0.398 (inactive) | -0.0069 (inactive) | 0.357 (inactive) | -0.0819 | 1.84 (inactive) | -1.18 (inactive) | 2.84 | -0.391 | -0.229 | -0.597 | -0.144 | -0.143 | -0.519 | -0.856 (inactive) | 0.17 | 0.707 | -0.525 (inactive) |
| C=C(C(=O)CC[C@H](OC(=O)c1ccccc1-c1ccccc1C(=O)O)c1cccc(OCCO)c1)C(C)C | -0.567 (inactive) | -0.328 | 4.87 (inactive) | 0.857 (inactive) | 2.06 (inactive) | 0.503 (inactive) | 0.0988 | 1.49 (inactive) | 0.361 (inactive) | -1.48 | -0.613 | 0.422 | -0.502 | -3.07 | -1.52 | -1.68 | -0.156 (inactive) | 0.248 | 0.618 | -0.701 (inactive) |
| CCOC(=O)C1=CC[C@@H](c2ccccc2F)N(S(=O)(=O)c2ccc(C)cc2)[C@H]1c1ccccc1 | -1.33 (inactive) | -0.0544 | 0.353 (inactive) | 1.17 (inactive) | 0.0175 (inactive) | 0.338 (inactive) | -0.445 | 0.941 (inactive) | 0.6 (inactive) | 2.18 | -0.982 | -0.815 | -0.244 | -1.47 | -0.413 | 2.25 | -1.35 (inactive) | -0.0368 | -1.24 | 2.12 (inactive) |
| Cc1ccc(S[C@]2(C(=O)NCC(F)(F)F)CC(=O)N(Cc3cc(C(F)(F)F)cc(C(F)(F)F)c3)[C@@H]2c2ccc(CO)cc2)cc1 | -0.415 (inactive) | -0.146 | 1.74 (inactive) | 0.594 (inactive) | -0.573 (inactive) | 0.501 (inactive) | -0.488 | -0.0338 (inactive) | 0.0959 (inactive) | 0.496 | 0.0806 | -0.547 | 0.643 | -0.783 | -0.759 | -0.693 | -0.658 (inactive) | 0.213 | -0.299 | -0.45 (inactive) |
| COc1ccc(CCNC(=O)[C@@]2(Sc3ccc(C)cc3)CC(=O)N(Cc3ccccc3C(F)(F)F)[C@@H]2c2ccc(CO)cc2I)cc1 | 0.729 (inactive) | 0.0701 | 7.89 (inactive) | 1.43 (inactive) | 0.932 (inactive) | 0.844 (inactive) | -0.513 | 0.933 (inactive) | -2.09 (inactive) | 0.713 | 0.751 | -0.178 | -0.253 | -2.41 | -2.36 | -1.03 | -0.322 (inactive) | -0.714 | -0.841 | 0.956 (inactive) |
